# Screens from PubChem.
# Rows were chosen to be rich in hits. Some 2.4% of all compounds tested hit in one or more screens of this group.
# eIF4H FP inh = inhibitors of RNA binding by human eIF4H. Q15056. eIF4H fluorescence polarization binding assay. inhibition, % at 35 µM. actives 0.94% (n = 290,000);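 further: calls also rest on retests at 20 µM and on dose response follow-up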
# Efa HMGR inh = blocks class II HMG-CoA reductase of Enterococcus faecalis. inhibition, % at 10 µM. actives 0.41% (n = 190,000). purified E. faecalis HMGR, NADPH absorbance 340 nm kinetic. AID 1066;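 active means inhibition above a set limit, the median over all tested compounds plus 3 SD, cut at about 9.5% in these data; inconclusive means no clear call, values can overlap the other calls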;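 further: enzyme runs in reverse so mevalonate oxidation gives rising NADPH absorbance; 0% = complete reaction with DMSO and 100% = background rate lacking mevalonate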
# PABP FP inh = blocks human PABP binding to poly(A) RNA. P11940. fluorescence polarization. calls only at 35 µM. actives 1% (n = 290,000);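 further: calls also rest on retests at 20 µM and on dose response follow-up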
# Target sequence (P11940 whole entry, looked up): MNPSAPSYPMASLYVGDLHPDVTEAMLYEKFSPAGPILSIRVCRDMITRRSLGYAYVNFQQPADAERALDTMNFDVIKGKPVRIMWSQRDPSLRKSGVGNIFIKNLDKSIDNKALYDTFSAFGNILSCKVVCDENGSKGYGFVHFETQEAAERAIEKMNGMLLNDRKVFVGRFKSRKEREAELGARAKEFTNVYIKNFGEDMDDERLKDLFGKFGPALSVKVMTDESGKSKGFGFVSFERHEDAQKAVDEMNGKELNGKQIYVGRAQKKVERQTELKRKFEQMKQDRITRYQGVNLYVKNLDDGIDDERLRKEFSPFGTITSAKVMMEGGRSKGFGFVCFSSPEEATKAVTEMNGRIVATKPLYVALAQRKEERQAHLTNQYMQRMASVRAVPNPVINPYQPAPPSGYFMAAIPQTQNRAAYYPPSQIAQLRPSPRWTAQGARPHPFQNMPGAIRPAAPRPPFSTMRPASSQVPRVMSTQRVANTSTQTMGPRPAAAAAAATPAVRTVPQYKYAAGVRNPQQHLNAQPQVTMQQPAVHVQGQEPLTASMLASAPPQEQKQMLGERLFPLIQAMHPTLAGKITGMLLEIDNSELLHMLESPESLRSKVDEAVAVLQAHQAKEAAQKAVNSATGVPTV
# PABP1 MLLE inh = blocks PAM2 peptide binding to the PABP1 MLLE domain | P11940 | GST-MLLE / FITC-PAM2 fluorescence polarization | inhibition, % at 20 µM | actives 0.36% (n = 360,000) | AID 588489; in the data active means inhibition above about 35%, passing the limit was not always enough;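 further: plate controls were DMSO wells with GST-MLLE for no effect and wells lacking GST-MLLE protein for full effect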
# PHOSPHO1 inh = inhibitors of human PHOSPHO1 phosphatase; inhibition, % at 13.3 µM; AID 1565; Q8TCT1; actives 1.1% (n = 290,000); recombinant PHOSPHO1, absorbance phosphatase assay; in the data active means inhibition above about 60%
# The depositor's hits bear a star; i = inactive; ? = inconclusive; nt = no result shown; + = active, no number. Unless noted, how the calls were made is not given here.
SMILES,eIF4H FP inh,Efa HMGR inh,PABP FP inh,PABP1 MLLE inh,PHOSPHO1 inh
COCCCn1c(-c2ccco2)nc2ccccc2c1=O,3.6,-3.7,i,0.6,-6.8
Nc1c(C(=O)NCc2ccco2)sc2nc(N3CCOCC3)c3c(c12)CCCC3,0.3,2.1,i,13.1,92.3*
CN(CC(=O)Nc1ccc(F)c(Cl)c1)S(=O)(=O)c1ccc2c(c1)n(C)c(=O)c(=O)n2C,-4.8,nt,i,-6.8,17.4
CCn1nc([N+](=O)[O-])c2c(-c3nc4ccccc4o3)c(N)n(CCCOC)c2c1=O,70.1*,1.1,+,10.6,95.9*
COc1ccccc1NC(=O)Cc1csc(NC(=S)Nc2ccccc2)n1,-10.8,-2.4,i,41.0*,37.5
Cc1ccc(NC(=O)c2ccc3c(c2)C(=O)N(Cc2cccnc2)C3=O)c(C)c1,3.5,2.7,i,1.6,61.0*
O=C(c1ccc2c(c1)OCO2)C1CCCN(Cc2c(F)ccc(F)c2F)C1 (stereo not given),0.8,nt,i,-7.2,29.0
CCS(=O)(=O)CCn1c([N+](=O)[O-])cnc1C,-6.9,13.6*,i,3.3,3.5
CC(/C=N/n1c(-c2ccccc2)n[nH]c1=S)=C\c1ccco1,35.7,-1.2,i,0.6,84.2*
COc1ccccc1N1CCN(/N=C/c2c(C)nn(-c3ccccc3)c2C)CC1,-6.1,-0.1,i,40.5*,7.1
O=c1[nH]c(CSc2nnc(COc3ccccc3)n2-c2ccccc2)nc2ccccc12,-13.6,-0.9,i,-41.3,60.7*
COc1ccc(C(=O)C2CCCN(C(=O)c3csc(SC)n3)C2)cc1F (stereo not given),nt,nt,nt,-3.8,nt
O=C(Oc1ccccc1N1C(=O)C2CCCCC2C1=O)c1ccc(Cl)cc1 (stereo not given),0.8,4.5,i,3.6,-2.6
CCC(c1nnnn1Cc1ccc(OC)cc1)N(CCCO)Cc1cc2cc3c(cc2[nH]c1=O)OCO3 (stereo not given),5.4,-7.5,i,15.3,3.4
Cc1cccc(C(C(=O)NC2CCCC2)N(C(=O)c2csnn2)C2CCCC2)c1 (stereo not given),-10.7,nt,i,2.6,20.0
O=c1c2nnn(-c3ccc(Br)cc3)c2ncn1Cc1ccccn1,-0.3,1.7,i,-6.5,41.7
COc1ccc(C2=CC(c3sccc3C)n3nnnc3N2)cc1 (stereo not given),-3.4,-7.9,i,32.6,40.5
CSc1ccccc1C(=O)NCC(c1ccco1)N1CCCCC1 (stereo not given),8.6,11.7*,i,-12.1,52.7
COc1cc(NS(=O)(=O)c2ccc(NC(=S)NC(=O)CC(C)C)cc2)nc(OC)n1,-0.8,12.8*,i,18.1,-29.1
COc1cc2c(c(OC)c1OC)-c1ccc(OC)c(=O)cc1C(NC(=O)c1ccccc1)CC2 (stereo not given),nt,nt,nt,-37.9,nt
CCCN(CCC)C(=O)c1ccc2nc(-c3ccc(OC)c(OC)c3)c(-c3ccc(OC)c(OC)c3)nc2c1,-4.2,nt,i,12.9,24.8
CCc1ccc(-c2csc(NC(=O)C3=NN(c4ccccc4)C(=O)CC3)n2)cc1,+,-4.0,i,-17.6,8.3
CC(C)c1ccc(O)c(NC(=S)NC(=O)c2ccc3c(c2)OCO3)c1,4.3,nt,i,46.8*,36.6
O=C(O)c1cccc2c1C(=O)c1ccccc1C2=O,-7.2,-0.1,i,13.2,-43.4
COc1ccc(NS(=O)(=O)c2cc(NC(=O)/C=C/c3ccccc3OC)ccc2N2CCCCC2)cc1,35.4,-4.3,i,-13.1,-13.9
SMILES,eIF4H FP inh,Efa HMGR inh,PABP FP inh,PABP1 MLLE inh,PHOSPHO1 inh
O=C(NCc1cnc2ccccn12)C1CCC(=O)N(Cc2ccccc2F)C1 (stereo not given),-3.0,nt,i,-4.4,65.8*
COC(=O)c1ccc(NC(=O)c2snnc2-c2ccccc2)cc1,-6.2,-1.8,i,-6.2,61.0*
CCOC(=O)N1CCC(NC(=O)c2ccc3c(c2)N(CC)CCS3)CC1,nt,nt,nt,38.0*,nt
CC(C)c1ccc(NC(=O)Nc2nc(C(N)c3ccccc3Cl)cs2)cc1 (stereo not given),nt,nt,nt,-0.9,nt
CN=c1scc(-c2ccc([N+](=O)[O-])cc2)n1/N=C/c1ccco1,7.6,3.9,i,3.2,32.2
Fc1ccc(-n2c(-c3ccc4ccccc4n3)n[nH]c2=S)cc1,-14.7,4.7,i,-35.4,60.2*
O=C(Nc1ccccc1N1CCOCC1)c1cc2ccccc2o1,-5.6,nt,i,10.1,22.5
CC(C)NC(=O)c1cc(C2CCCCN2S(=O)(=O)c2cccs2)on1 (stereo not given),nt,nt,nt,-6.9,nt
O=C1CCCC(=O)C1CS(=O)(=O)c1ccccc1,-7.6,0.1,i,52.2*,-7.2
COc1ccc(CN=Cc2[nH]c3ccc(Br)c(Cl)c3c2O)cc1,19.7,1.7,i,9.4,-29.8
C=CCNC(=S)NNC(=O)c1ccc(OC(C)C)cc1,5.0,2.5,i,-33.4,71.5*
COc1ccc(NC(=S)NNC(=O)Cn2nc([N+](=O)[O-])cc2C)cc1,2.1,3.0,i,3.1,79.2*
O=C1C=CC(=Nc2ccc(F)cc2)O1,nt,nt,nt,40.4*,nt
Cc1ccc(N=Cc2ccc(O)cc2O)cc1F,53.5*,-4.8,+,-0.3,39.3
COc1ccc(C)cc1NS(=O)(=O)c1ccccc1,nt,nt,nt,-2.3,nt
COC(=O)[C@@]1(Cc2ccccc2)[C@H]2C(=O)N(Cc3ccccc3)C(=O)[C@H]2[C@H]2CN=C(SCC(=O)c3ccccc3)N21,nt,nt,nt,18.9,nt
COc1ccc(-n2c(N)c(C(=O)NCC3CCCO3)sc2=S)cc1 (stereo not given),9.2,1.7,i,18.7,39.0
Cc1cc2oc(=O)cc(CN3CCCCC3)c2cc1C(C)C,-10.7,0.2,i,-4.2,0.1
Cc1c(NS(=O)(=O)c2ccc3c(c2)n(C)c(=O)n3C)c(=O)n(-c2ccccc2)n1C,8.9,1.2,i,-3.2,-24.6
CCCNC(=O)OC[C@H]1O[C@H](CCO/N=C/C[C@@H]2C=C[C@H](OC(C)=O)[C@@H](COC(C)=O)O2)C=C[C@@H]1Oc1ccc(OC)cc1,2.4,-7.0,i,nt,1.1
Cc1ccc(-c2cn3c(=S)[nH]nc3s2)cc1,-17.7,0.1,i,-3.3,67.5*
CCOc1ccc(NC(=O)CNc2cccc(S(=O)(=O)N3CCCCCC3)c2)cc1OCC,nt,nt,nt,11.5,nt
CCOC(=O)c1c(C)[nH]c(C2=NNC(=NC3CC3)SC2)c1C,-4.3,2.3,i,28.9,52.7
Cc1ccc(C(=O)Nc2ccccc2N2CCCC2)cc1,82.6*,nt,+,-0.9,-5.8
Cc1cccc(C)c1NC(=O)CN(c1c(C)cccc1C)S(C)(=O)=O,nt,nt,nt,18.8,nt
COc1ccc2[nH]c(=O)c(CNc3cccc(C)c3)cc2c1,16.7,-0.6,i,2.9,27.9
O=C(NC1CCN(C(=S)NCc2ccco2)CC1)C1CCCCC1,0.4,-5.6,i,-52.3,-2.2
O=P(c1ccccc1)(c1ccccc1)C(O)c1cccs1 (stereo not given),nt,nt,nt,-2.3,nt
CC1=C(C(=O)Nc2cccnc2)C(c2cccnc2)n2nc(-c3cccs3)nc2N1 (stereo not given),-5.4,-3.8,i,-9.5,62.3*
